Laboratory results from PubChem BioAssay (Tox21).
Inconclusive results are not listed. Active and inactive are the calls of the source. Unless noted, calls come from the whole dose curve; as a rule, active = well fitted curve in the direction sought with a large enough effect in the repeat runs; inconclusive = weak or mixed curves; inactive = no such curve, though single readings can be large; an effect the other way counts as inactive or inconclusive.

Tests used:
[1] = target: Aryl hydrocarbon receptor (Homo sapiens) (UniProt P35869); assay: qHTS assay to identify small molecule that activate the aryl hydrocarbon receptor (AhR) signaling pathway (AID 743085);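 note: HG2L7.5c1 human HepG2 liver cells with stably integrated DRE-driven firefly reporter; series mostly up to about 70 µM; nearly all actives have a fitted effect of over 15% in size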
Aryl hydrocarbon receptor (Homo sapiens), sequence (P35869 whole entry, looked up): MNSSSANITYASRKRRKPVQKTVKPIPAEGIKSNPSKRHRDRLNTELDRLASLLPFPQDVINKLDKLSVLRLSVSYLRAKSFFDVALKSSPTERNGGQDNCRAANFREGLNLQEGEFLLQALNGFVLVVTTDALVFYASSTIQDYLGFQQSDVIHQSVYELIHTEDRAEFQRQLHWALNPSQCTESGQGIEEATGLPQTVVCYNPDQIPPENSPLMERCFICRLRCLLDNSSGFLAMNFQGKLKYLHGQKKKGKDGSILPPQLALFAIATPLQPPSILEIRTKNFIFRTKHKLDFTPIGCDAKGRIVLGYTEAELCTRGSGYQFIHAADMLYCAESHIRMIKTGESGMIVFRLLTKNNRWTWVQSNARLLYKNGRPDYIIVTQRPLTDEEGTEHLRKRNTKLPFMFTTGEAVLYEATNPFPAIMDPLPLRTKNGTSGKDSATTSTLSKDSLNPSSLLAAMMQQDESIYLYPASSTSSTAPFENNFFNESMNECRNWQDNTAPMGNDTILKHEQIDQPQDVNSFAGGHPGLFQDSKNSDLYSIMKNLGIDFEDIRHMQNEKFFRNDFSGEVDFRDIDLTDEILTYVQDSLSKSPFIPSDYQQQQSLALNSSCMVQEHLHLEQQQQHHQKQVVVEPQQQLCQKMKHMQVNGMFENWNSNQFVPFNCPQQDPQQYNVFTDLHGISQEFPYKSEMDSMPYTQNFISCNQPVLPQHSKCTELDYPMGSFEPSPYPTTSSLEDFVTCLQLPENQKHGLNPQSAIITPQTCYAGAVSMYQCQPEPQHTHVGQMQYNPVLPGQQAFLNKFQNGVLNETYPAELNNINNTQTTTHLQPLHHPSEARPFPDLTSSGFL
Outline: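 A multiplexed format paired cell viability (CellTiter-Fluor fluorescence) with AhR-dependent luciferase output (ONE-Glo luminescence) in the same wells of HepG2 DRE-luc cells after 24 h compound exposure at 37C.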

[2] = qHTS assay to identify small molecule that activate the aryl hydrocarbon receptor (AhR) signaling pathway - cell viability counter screen (AID 743086);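 note: HepG2 liver cells carrying the AhR DRE luciferase reporter; series mostly up to about 70 µM; nearly all actives have a fitted effect of over 45% in size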
Outline: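 HepG2-AhR-luc (HG2L7.5c1) cells, 4000/well, treated 24 h at 37 C with compound; viability measured as CellTiter-Fluor fluorescence after 30 min in the same wells as the luciferase read.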

[3] = target: Peroxisome proliferator-activated receptor gamma (Homo sapiens) (UniProt P37231); assay: qHTS assay to identify small molecule agonists of the peroxisome proliferator-activated receptor gamma (PPARg) signaling pathway (AID 743094; active = well fitted activation curve with a large enough effect in the signal ratio in the repeat runs, not every such curve was filed as active; the % refers to the signal ratio)
Peroxisome proliferator-activated receptor gamma (Homo sapiens), sequence (P37231 whole entry, looked up): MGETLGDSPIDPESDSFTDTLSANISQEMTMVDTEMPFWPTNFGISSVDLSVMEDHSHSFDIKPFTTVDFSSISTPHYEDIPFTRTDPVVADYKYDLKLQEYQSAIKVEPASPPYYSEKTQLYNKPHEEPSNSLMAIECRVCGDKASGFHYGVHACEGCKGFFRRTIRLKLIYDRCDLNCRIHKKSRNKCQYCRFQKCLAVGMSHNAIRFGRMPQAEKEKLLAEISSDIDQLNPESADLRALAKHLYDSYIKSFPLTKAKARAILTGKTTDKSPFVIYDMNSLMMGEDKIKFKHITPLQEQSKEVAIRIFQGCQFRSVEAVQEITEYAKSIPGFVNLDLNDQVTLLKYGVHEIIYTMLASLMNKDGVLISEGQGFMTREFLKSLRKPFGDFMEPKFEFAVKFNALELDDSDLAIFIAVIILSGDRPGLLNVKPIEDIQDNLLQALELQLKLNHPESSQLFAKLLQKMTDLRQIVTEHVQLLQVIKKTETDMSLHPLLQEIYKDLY
Outline: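 Reporter activation was scored by fluorescence of cleaved LiveBLAzer B/G substrate (1 h, room temperature) in PPARg-bla HEK293H cells previously treated 17 h at 37C with DMSO-dissolved compounds.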

[4] = qHTS assay to identify small molecule antagonists of the peroxisome proliferator-activated receptor gamma (PPARg) signaling pathway - cell viability counter screen (AID 743194); note: nearly all actives have a fitted effect of over 55% in size
Outline: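 Cytotoxicity counter screen in PPARg-bla HEK293H cells, same wells as reporter assay. Compounds plus 50 nM rosiglitazone (final) for 17 h at 37 C, then viability read by CellTiter-Glo luminescence.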

[5] = qHTS assay for small molecule agonists of the antioxidant response element (ARE) signaling pathway - cell viability counter screen (AID 743203; calls by dose curve; note: nearly all actives have a fitted effect of over 55% in size)
Outline: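 Viability counter screen: stably transfected ARE-bla HepG2 line, 16 hrs compound exposure at 37C/5% CO2, ATP-based CellTiter-Glo luminescence measured in the reporter wells.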

[6] = qHTS assay for small molecule activators of the heat shock response signaling pathway - cell viability counter screen (AID 743209); note: nearly all actives have a fitted effect of over 50% in size
Outline: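 Viability of HSE-bla HeLa cells is measured with CellTiter-Glo in the wells already used for the reporter read. Compound exposure lasts 5 h at 37 C, and luminescence is read after 30 min at room temperature.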

[7] = qHTS assay for small molecule activators of the heat shock response signaling pathway (AID 743210; active = well fitted activation curve with a large enough effect in the signal ratio in the repeat runs, with a control signal flat, not every such curve was filed as active; the % refers to the signal ratio;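 note: HeLa cells with beta-lactamase reporter driven by heat shock elements; series mostly up to about 63 µM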)
Outline: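 Beta-lactamase reporter read-out: FRET substrate fluorescence after 2.5 h at RT, following 5 h compound treatment at 37 C of HeLa cells carrying HSE-driven bla reporter; quantitative HTS format.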

[8] = qHTS assay to identify small molecule agonists of the peroxisome proliferator-activated receptor delta (PPARd) signaling pathway - cell viability counter screen (AID 743211); note: nearly all actives have a fitted effect of over 55% in size
Outline: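 Tox21 library compounds, delivered in DMSO, were incubated 17 h with PPARd-bla HEK293H cells; cytotoxicity was taken from CellTiter-Glo luminescence read 30 min after reagent addition.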

[9] = target: Peroxisome proliferator-activated receptor delta (Homo sapiens) (UniProt Q03181); assay: qHTS assay to identify small molecule agonists of the peroxisome proliferator-activated receptor delta (PPARd) signaling pathway (AID 743212; calls by dose curve)
Peroxisome proliferator-activated receptor delta (Homo sapiens), sequence (Q03181 whole entry, looked up): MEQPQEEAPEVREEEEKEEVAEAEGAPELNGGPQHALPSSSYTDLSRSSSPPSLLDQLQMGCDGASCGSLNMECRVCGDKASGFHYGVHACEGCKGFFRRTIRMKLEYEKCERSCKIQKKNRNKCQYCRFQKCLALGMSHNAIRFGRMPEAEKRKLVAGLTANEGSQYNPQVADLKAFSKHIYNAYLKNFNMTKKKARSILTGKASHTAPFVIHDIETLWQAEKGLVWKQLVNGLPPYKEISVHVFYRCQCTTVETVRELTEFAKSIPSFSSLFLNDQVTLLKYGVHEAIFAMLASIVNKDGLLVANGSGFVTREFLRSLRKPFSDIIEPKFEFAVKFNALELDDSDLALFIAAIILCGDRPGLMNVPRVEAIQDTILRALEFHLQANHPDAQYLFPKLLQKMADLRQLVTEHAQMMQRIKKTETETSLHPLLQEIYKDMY
Outline: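 Read-out: beta-lactamase FRET fluorescence after 2 h room-temperature incubation with LiveBLAzer B/G substrate. Cells were HEK293H carrying a UAS-bla reporter for PPARd, treated at 37 C with DMSO-dissolved compounds.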

[10] = qHTS assay to identify small molecule antagonists of the peroxisome proliferator-activated receptor delta (PPARd) signaling pathway - cell viability counter screen (AID 743213); note: nearly all actives have a fitted effect of over 50% in size
Outline: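 In this counter screen, HEK293H cells carrying a UAS-beta-lactamase reporter are co-treated with test compounds and 300 nM L165041 (final) for 17 h at 37 C; cell viability is quantified by CellTiter-Glo luminescence.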

[11] = qHTS assay to identify small molecule agonists of the farnesoid-X-receptor (FXR) signaling pathway - cell viability counter screen (AID 743218); note: nearly all actives have a fitted effect of over 45% in size
Outline: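 Viability of FXR-bla HEK 293T cells is measured by ATP-based CellTiter-Glo luminescence following 16 h compound treatment at 37 C and a prior 2 h room-temperature beta-lactamase substrate step.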

[12] = target: Vitamin D3 receptor (Homo sapiens) (UniProt P11473); assay: qHTS assay to identify small molecule agonists of the vitamin D receptor (VDR) signaling pathway (AID 743222; calls by dose curve)
Vitamin D3 receptor (Homo sapiens), sequence (P11473 whole entry, looked up): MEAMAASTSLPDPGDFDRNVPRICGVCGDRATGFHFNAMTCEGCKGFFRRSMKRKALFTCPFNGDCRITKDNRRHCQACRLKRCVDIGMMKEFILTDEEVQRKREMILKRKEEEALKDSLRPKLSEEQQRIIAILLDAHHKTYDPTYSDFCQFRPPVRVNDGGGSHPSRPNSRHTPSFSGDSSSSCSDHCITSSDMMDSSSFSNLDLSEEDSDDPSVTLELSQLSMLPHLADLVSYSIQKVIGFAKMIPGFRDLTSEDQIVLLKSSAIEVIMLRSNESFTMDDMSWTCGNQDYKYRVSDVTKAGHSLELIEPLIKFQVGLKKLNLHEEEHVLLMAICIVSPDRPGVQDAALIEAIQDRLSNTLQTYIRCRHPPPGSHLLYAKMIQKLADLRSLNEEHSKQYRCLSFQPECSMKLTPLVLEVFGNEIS
Outline: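 Fluorescence from cleaved LiveBLAzer B/G FRET substrate served as readout. VDR-bla cells had been treated 16 h at 37C with test compounds in DMSO, following a 4 h settling period, and substrate was loaded for 2 h at RT.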

[13] = target: Vitamin D3 receptor (Homo sapiens) (UniProt P11473); assay: qHTS assay to identify small molecule antagonists of the vitamin D receptor (VDR) signaling pathway (AID 743223; active = well fitted inhibition curve with a large enough effect in the signal ratio in the repeat runs, not every such curve was filed as active; the % refers to the signal ratio)
Outline: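 Quantitative HTS in VDR-bla reporter cells stimulated with 1alpha,25-dihydroxyvitamin D3, 3 nM final. Compound exposure 16 h, 37C, 5% CO2. Read-out: beta-lactamase FRET substrate fluorescence, 2 h RT.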

[14] = qHTS assay to identify small molecule agonists of the vitamin D receptor (VDR) signaling pathway - cell viability counter screen (AID 743224); note: series mostly up to about 63 µM; nearly all actives have a fitted effect of over 50% in size
Outline: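 Compounds were pin-transferred onto VDR-bla cells plated 4 h earlier; following 16 h incubation at 37C, cell viability was quantified by CellTiter-Glo luminescence after 30 min at room temperature.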

[15] = qHTS assay for small molecule agonists of the antioxidant response element (ARE) signaling pathway (AID 743202; active = well fitted activation curve with a large enough effect in the signal ratio in the repeat runs, not every such curve was filed as active; the % refers to the signal ratio)
Outline: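 HepG2 ARE-bla reporter line, 2,000 cells/well; 5 h preincubation 37 C/5% CO2; compound (DMSO) 16 h 37 C; B/G FRET substrate 2 h RT; fluorescence intensity.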

[16] = target: Peroxisome proliferator-activated receptor delta (Homo sapiens) (UniProt Q03181); assay: qHTS assay to identify small molecule antagonists of the peroxisome proliferator-activated receptor delta (PPARd) signaling pathway (AID 743215; active = well fitted inhibition curve with a large enough effect in the signal ratio in the repeat runs, not every such curve was filed as active; the % refers to the signal ratio;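 note: cells stimulated with agonist L165041 at 300 nM final during compound exposure; series mostly up to about 62 µM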)
Outline: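 Plated HEK293H PPARd-bla cells rested 5 h at 37 C and 5% CO2. Compound, then agonist L165041 at 300 nM final, was added; 17 h at 37 C followed. Substrate loading, 2 h room temperature, fluorescence measured.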

[17] = qHTS assay to identify small molecule antagonists of the farnesoid-X-receptor (FXR) signaling pathway - cell viability counter screen (AID 743221; active = well fitted cell-killing curve with a large enough effect in the repeat runs, not every such curve was filed as active; note: nearly all actives have a fitted effect of over 50% in size)
Outline: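 Cytotoxicity is taken from ATP luminescence (CellTiter-Glo, 30 min, room temperature) in FXR-bla HEK 293T cells previously incubated 16 h at 37 C with compound and chenodeoxycholic acid at 50 uM final.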

[18] = target: Bile acid receptor (Homo sapiens) (UniProt Q96RI1); assay: qHTS assay to identify small molecule agonists of the farnesoid-X-receptor (FXR) signaling pathway (AID 743220; active = well fitted activation curve with a large enough effect in the signal ratio in the repeat runs, not every such curve was filed as active; the % refers to the signal ratio)
Bile acid receptor (Homo sapiens), sequence (Q96RI1 whole entry, looked up): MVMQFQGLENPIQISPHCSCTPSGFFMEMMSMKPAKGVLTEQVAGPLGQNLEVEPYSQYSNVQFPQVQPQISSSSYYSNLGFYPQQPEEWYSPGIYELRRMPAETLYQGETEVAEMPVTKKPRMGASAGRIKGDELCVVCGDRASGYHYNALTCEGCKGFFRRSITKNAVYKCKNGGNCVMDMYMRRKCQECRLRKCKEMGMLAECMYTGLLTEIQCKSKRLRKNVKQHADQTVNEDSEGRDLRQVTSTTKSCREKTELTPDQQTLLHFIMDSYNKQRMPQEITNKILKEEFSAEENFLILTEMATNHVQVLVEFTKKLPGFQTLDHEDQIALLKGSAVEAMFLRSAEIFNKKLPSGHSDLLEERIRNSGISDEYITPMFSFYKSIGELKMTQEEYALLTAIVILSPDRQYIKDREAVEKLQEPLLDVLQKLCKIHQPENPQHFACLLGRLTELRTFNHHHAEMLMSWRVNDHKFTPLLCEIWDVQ
Outline: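 FXR-UAS-bla HEK 293T cells carrying a UAS-driven beta-lactamase reporter were plated for 5 h at 37C/5% CO2, then exposed to DMSO-dissolved Tox21 10K compounds for 16 h at 37C. A LiveBLAzer B/G FRET substrate was loaded for 2 h at room temperature before fluorescence reading.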

Measured: Potency

NCC1(Cc2noc(=O)[nH]2)CCCCC1
not listed: [15] | [16] | [17] | [18]
inactive: all other assays above

C=CCOC(=O)CCCCCC
not listed: [15] | [16] | [17] | [18]
inactive: all other assays above

COC(=O)c1ccccc1C(=O)O
not listed: [6] | [10] | [14] | [18]
inactive: all other assays above

C=CC(=O)CCCCC
inactive: [1] | [2] | [3] | [4] | [5] | [7] | [9] | [11] | [17] | [14]

C=C(C)C1CC=C(C)C(=O)C1 (stereo unspecified)
not listed: [7] | [8] | [9] | [14] | [16] | [18]
inactive: all other assays above

CN(C)CCOC(=O)C(c1ccccc1)C1(O)CCCC1 (stereo unspecified)
not listed: [6] | [14] | [18]
inactive: all other assays above

C[Si]1(C)O[Si](C)(C)O[Si](C)(C)O[Si](C)(C)O[Si](C)(C)O1
not listed: [10] | [13] | [18]
inactive: all other assays above

CC(C)CCOC(=O)c1ccccc1
not listed: [4] | [10] | [16] | [17]
inactive: all other assays above

CCCCCCCCCOC(=O)CCCCC(=O)OCCCCCCC
not listed: [7] | [13] | [15] | [16] | [18]
inactive: all other assays above
